Compound activity (PubChem BioAssay)
Wnt bcat act – activates Wnt/beta-catenin signaling in a reporter cell assay; activator, plate reader; activation, % at 9.35 µM; actives 1.2% (n = 300,000); AID 743398; in the data active = activation above about 30%, passing the limit was not always enough; inconclusive = no clear call, values can overlap the other calls;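 also: 0% = neutral control wells and 100% = positive control wells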
SMARCA2 act – SMARCA2 function activation, primary screen | AID 652017 | actives 1% (n = 370,000) | MG213 cells, MMTV-luciferase reporter, dexamethasone, overnight | activation, % at 9.1 µM; in the data active = activation above about 7.8%;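 also: 0% = vehicle wells and 100% = reference activator wells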
MITF TRPM1 HTS – increases MITF-driven TRPM1 promoter luciferase signal; AID 588334; activation, % at 12.5 µM; actives 0.75% (n = 300,000); SK-MEL-5 TRPM1-promoter luciferase, 24 h; % of positive control, neutral wells = 0;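 active = mean activation of at least 80% with every replicate also reaching 80%; inconclusive = mean reaches 80% but some replicate falls short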;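 also: 0% = neutral control wells and 100% = parthenolide positive control wells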
esBAF inh – blocks esBAF chromatin remodeling in mouse ES cells. Bmi1-luciferase knock-in reporter, 24 h; 100% = twice the neutral-well signal. actives 2% (n = 350,000). reporter increase, % at 12.5 µM; in the data active = activation above about 40%; inconclusive = no clear call, values can overlap the other calls;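 also: 0% = median of the plate's neutral control wells and 100% = double that signal; a rise in the Bmi1 reporter signal indicates esBAF inhibition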
FGF22 binding – shifts melting point of recombinant human FGF22; Q9HCT0; recombinant FGF22 thermal shift, SYPRO orange fluorescence; percent of sucrose octasulfate shift, DMSO zero; activity (Tm shift, normalised), % at 9.99 µM; actives 1.5% (n = 340,000); AID 651658;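 active = mean Tm shift, scaled 0 neutral to 100 positive control, at about 1.3% or above, every replicate too, limit read from the data; inconclusive = no clear call, values can overlap the other calls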
AF4-AF9 inh – inhibitors of human MLL-AF4/AF9 interaction; AlphaScreen, biotin-AF4 peptide binding to FLAG-AF9; P42568; actives 0.47% (n = 350,000); inhibition, % at 10 µM;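 active = every replicate reaching a set inhibition limit, whatever the replicate mean, cut at about 25% in these data; inconclusive = mean inhibition reaches that limit but some replicates miss it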;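 also: 0% = plate neutral control median and 100% = total signal loss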
Target sequence (P42568 whole entry, looked up): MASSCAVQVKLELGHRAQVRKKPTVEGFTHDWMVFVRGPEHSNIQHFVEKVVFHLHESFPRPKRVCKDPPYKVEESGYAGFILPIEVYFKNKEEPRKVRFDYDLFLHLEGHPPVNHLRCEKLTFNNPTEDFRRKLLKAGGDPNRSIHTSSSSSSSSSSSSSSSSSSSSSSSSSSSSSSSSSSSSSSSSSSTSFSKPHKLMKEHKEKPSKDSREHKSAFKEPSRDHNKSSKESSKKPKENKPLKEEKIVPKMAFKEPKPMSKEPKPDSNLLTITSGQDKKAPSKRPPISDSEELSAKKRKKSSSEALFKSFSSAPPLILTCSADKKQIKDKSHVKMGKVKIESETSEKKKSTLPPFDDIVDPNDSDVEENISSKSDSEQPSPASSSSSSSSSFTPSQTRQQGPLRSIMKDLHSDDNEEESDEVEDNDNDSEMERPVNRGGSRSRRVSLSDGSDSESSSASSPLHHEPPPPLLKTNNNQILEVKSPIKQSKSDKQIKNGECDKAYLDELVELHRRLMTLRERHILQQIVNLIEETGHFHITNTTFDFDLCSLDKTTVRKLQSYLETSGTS
The depositor's hits bear a star; u = inconclusive; x = no result shown. Most compounds without a hit are left out; they make up all but 4.3% or so of the library.

SMILES	Wnt bcat act	SMARCA2 act	MITF TRPM1 HTS	esBAF inh	FGF22 binding	AF4-AF9 inh
COc1ccccc1-c1cc(C(=O)N2CCCC2)no1	37*	4	51	-59	0	-3
c1ccc2c(c1)NC(c1ccncc1)n1c-2nc2ccccc21 (stereo not drawn)	56*	6	28	x	x	x
CCC(=O)N[C@H]1C[C@@H]2O[C@@H](CO)CC[C@@H]2O[C@@H]1CCc1ccc(-c2cccc(OC)c2)cc1	x	-1	x	x	x	-4
COc1cccc(NC(=O)C2Cc3ccccc3CN2C(=O)c2ccco2)c1 (stereo not drawn)	4	6	5	57*	0	-4
COc1ccc([N+](=O)[O-])cc1/C=N/NC(=O)c1nonc1N	0	-2	0	-5	0	2
CC(C)CCN1CCN(Cc2cccs2)CC1CCO (stereo not drawn)	-1	1	8	-7	43*	0
COC(=O)c1cc(=O)n(-c2ccc(F)cc2)c(=Nc2ccc(F)cc2)s1	3	-2	-23	30	0	27*
CO[C@H]1CN(C)C(=O)c2ccc(NC(C)=O)cc2OC[C@@H](C)N(CCc2ccccc2)C[C@H]1C	x	x	x	1	0	0
COc1ccc2c3c([nH]c2c1)[C@@H](CO)N(S(C)(=O)=O)CC31CN(C(=O)c2cccnc2)C1	x	x	x	x	x	-4
Cc1nnsc1Sc1ccccc1	1	0	7	-7	43*	-2
CCOc1ccc(CNC(=O)Nc2ccccc2)cc1	11	3	65	47*	0	0
C[C@@H]1CCCCO[C@@H](CN(C)S(=O)(=O)c2cccs2)[C@H](C)CN([C@H](C)CO)C(=O)c2cc(NC(=O)Nc3cccc4ccccc34)ccc2O1	x	x	x	-2	0	x
C[C@H](CO)N1C[C@H](C)[C@@H](CN(C)Cc2ccccc2)OCc2cn(nn2)CCCC1=O	x	x	x	5	0	-2
CCc1ccccc1NC(=O)c1cc2sccc2n1C	1	-1	8	12	0	4
COc1ccc(SC[C@H](CC(C)C)N2CCN(C)CCC2=O)cc1	14	5	64	26	0	3
COc1ccc(-c2c(C)n([O-])c3c([n+]2=O)CCCCC3)cc1OC	0	-1	1	2	43*	-2
COCCNC(=O)C[C@@H]1CC[C@H](NS(=O)(=O)c2ccc(C)cc2)[C@@H](CO)O1	x	x	x	-7	0	-1
COc1ccc(NC(=O)N[C@H]2CC[C@@H](CCn3cc(-c4ccc(F)cc4)nn3)O[C@H]2CO)cc1	x	x	x	-1	0	-8
CCOc1cc(NC(=S)NCC2CCCO2)c(OCC)cc1NC(=O)C1CC1 (stereo not drawn)	0	-5	9	x	43*	0
Cc1ccccc1NC(=O)c1cc([N+](=O)[O-])ccc1NCCN1C(=O)CCC1=O	0	1	6	x	43*	3
C/C(=C\c1ccccc1)C(=O)Nc1ccc(Cl)cn1	33*	4	x	8	0	5
COc1cccc(CNC(=O)CCNS(=O)(=O)c2cccc3nsnc23)c1	-1	-3	10	x	0	-2
CCOC(=O)c1c(C)[nH]c(C(=O)OCc2ccccc2F)c1C	28	7	u	38	0	-3
CO[C@@H]1CN(C)C(=O)c2cc(NC(=O)NC3CCCCC3)ccc2OC[C@@H](C)N(CC2CC2)C[C@H]1C	x	x	x	3	0	0
C[C@H](CO)N1C[C@H](C)[C@@H](CN(C)Cc2ccccc2)Oc2c(NS(=O)(=O)c3ccc(Cl)cc3)cccc2C1=O	x	x	x	-2	0	0
SMILES	Wnt bcat act	SMARCA2 act	MITF TRPM1 HTS	esBAF inh	FGF22 binding	AF4-AF9 inh
Cc1c(-n2c(SCC(=O)NC(C)C(C)C)nc3ccccc3c2=O)c(=O)n(-c2ccccc2)n1C (stereo not drawn)	-7	-3	-6	x	43*	-4
N=c1sccn1CC(=O)Nc1ccc(S(N)(=O)=O)cc1	-3	1	-1	-9	0	-3
C[C@@H]1CN([C@H](C)CO)C(=O)c2cccc(NC(=O)C3CC3)c2O[C@H]1CN(C)CC1CC1	x	x	x	-10	0	-4
COc1ccc(C(=O)NCCC2=CCCCC2)cc1OC	x	7	x	50*	x	x
Cc1noc(C)c1S(=O)(=O)N(C)C[C@H]1OCCCC[C@@H](C)Oc2ccc(NC(=O)CCCCCC(=O)Nc3ccccc3N)cc2C(=O)N([C@@H](C)CO)C[C@@H]1C	x	x	x	-1	0	3
O=C(C[C@H]1CC[C@@H](NC(=O)c2ccccc2)[C@@H](CO)O1)NCc1ccc(Oc2ccccc2)cc1	x	x	x	9	0	0
CC(=O)Nc1ccc(S(=O)(=O)NC2=C(N3CCN(c4ccc(F)cc4)CC3)C(=O)c3ccccc3C2=O)cc1	-1	-4	-48	x	0	45*
O=C(Cc1ccc(O)cc1)NC1CCCCCC1	16	0	90*	36	0	1
Cc1ccc(C)n1-c1ccc(C(=O)Nc2ccccc2)cc1	102*	3	44	x	43*	-15
CCCCNC(=O)C1CC(c2cccc([N+](=O)[O-])c2)=NO1 (stereo not drawn)	38*	6	89*	90*	0	-5
CN(C)CCCNC(=O)C[C@H]1CC[C@@H]2[C@@H](COc3ccc(NC(=O)c4ccccc4F)cc3C(=O)N2C)O1	x	x	x	4	0	0
c1ccc(-c2nc3c4ccccc4ccn3c2CN2CCOCC2)cc1	49*	1	9	34	0	-11
COc1cccc(NC(=S)/C(=C(\[O-])c2ccc([N+](=O)[O-])cc2)[n+]2ccccc2)c1	-2	-3	9	6	43*	6
Cc1nc(-c2ccc([N+](=O)[O-])cc2)nc2[nH]ccc(=O)c12	37*	5	105*	u	0	-7
C/C=C/c1ccc2c(c1)O[C@H](CN(C)C(=O)C1CCCCC1)[C@@H](C)CN([C@H](C)CO)S2(=O)=O	x	x	x	6	0	4
Cc1cccc(C(=O)Nc2sc(-c3ccccc3)cc2C(=O)O)c1	26	7	93*	68*	x	-132
CC1CCC(NC(=O)C2CCN(S(=O)(=O)c3ccc4nc5c(c(C(=O)O)c4c3)CC(C)CC5)CC2)CC1 (stereo not drawn)	-2	0	1	2	43*	-1
COc1ccc(S(=O)(=O)Nc2ccc3c(c2)CC(=O)N([C@@H](C)CO)C[C@H](C)[C@@H](CN(C)S(=O)(=O)c2cn(C)cn2)O3)cc1	x	x	x	0	0	-1
COCCNC(=O)C(=O)N/N=C(\C)CC(=O)Nc1cccnc1	2	5	-4	-6	44*	-1
COc1ccc(CNC(=O)c2ccc(C(C)(C)C)cc2)cc1	6	6	102*	x	0	-1
O=C(Nc1ccccc1)c1cnc2n(c1=O)CCS2	12	5	26	39	0	1
CN(C)CCCNC(=O)C[C@H]1C=C[C@@H](NC(=O)c2ccccc2F)[C@@H](CO)O1	x	x	x	0	0	-3
COc1cc(OC)cc(C(=O)NC(=S)Nc2ccc3c4c(cccc24)CC3)c1	x	-2	9	x	x	x
Cc1[nH]c2ccccc2c1C(=O)NS(=O)(=O)Nc1ccccc1	-1	-5	-8	9	43*	-9
COc1ccc(OCCn2cc(C=O)c3ccccc32)cc1	0	-2	x	1	0	-5
